About 7,900 targets were measured; listed, in parts, are those with a hit and a random draw of the rest. About 0.6% of all pairs of compound and target were hits.
Key:
Assay in all cases: log2 fold change, soluble protein after heating vs DMSO (PISA); higher = thermal stabilisation; K562 cells, 10 uM, 30 min; active = over 0.2 and 3.5 SD of the protein, either way, in both replicates (recomputed)
saracatinib = compound: CN1CCN(CCOc2cc(OC3CCOCC3)c3c(Nc4c(Cl)ccc5c4OCO5)ncnc3c2)CC1 [saracatinib]
Procedure, shortened: (§1)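 Quantification of soluble protein used TMTpro 16plex LC-MS/MS, with channel sums equalised. Samples were the supernatant after 21,000xg for 90 min of pooled aliquots from K562 cells (2×10^6 cells/mL) treated with 10 μM compound for 30 min, heated for 3 min over 48°C-58°C, and extracted in PBS with 0.5% NP-40 at 4°C. Values, from duplicates, describe thermal stability against control samples on a log2 fold-change scale.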

sotrastaurin = compound: CN1CCN(c2nc(C3=C(c4c[nH]c5ccccc45)C(=O)NC3=O)c3ccccc3n2)CC1 [sotrastaurin]
Procedure, shortened: as §1

alvocidib = compound: CN1CC[C@H](c2c(O)cc(O)c3c(=O)cc(-c4ccccc4Cl)oc23)[C@H](O)C1 [alvocidib]
Procedure, shortened: as §1

Tubastatin A = compound: CN1CCc2c(c3ccccc3n2Cc2ccc(C(=O)NO)cc2)C1 [Tubastatin A]
Procedure, shortened: as §1

[1] = compound: CNC(=O)C1=CC=CC=C1NC2=NC(=NC=C2Cl)NC3=C(C=C(C=C3)N4CCOCC4)OC
Procedure, shortened: as §1

defactinib = compound: CNC(=O)c1ccc(Nc2ncc(C(F)(F)F)c(NCc3nccnc3N(C)S(C)(=O)=O)n2)cc1 [defactinib]
Procedure, shortened: as §1

rucaparib = compound: CNCc1ccc(-c2[nH]c3cc(F)cc4c3c2CCNC4=O)cc1 [rucaparib]
Procedure, shortened: as §1

[2] = compound: CNc1nc(-c2ccc3c(N)n[nH]c3c2)cc(N2C[C@@H](C(=O)NC3CCCCC3)CC[C@H]2C)n1
Procedure, shortened: as §1

encorafenib = compound: COC(=O)N[C@@H](C)CNc1nccc(-c2cn(C(C)C)nc2-c2cc(Cl)cc(NS(C)(=O)=O)c2F)n1 [encorafenib]
Procedure, shortened: as §1

[3] = compound: COC(=O)[C@H](CCSC)NC(=O)C1=C(C=C(C=C1)NC[C@H](CS)N)C2=CC=CC=C2
Procedure, shortened: as §1

[4] = compound: COC1=CC=C(C=C1)CN2C=CC3=C2C=C(C=C3)C(=O)NO
Procedure, shortened: as §1

filanesib = compound: CON(C)C(=O)N1N=C(c2cc(F)ccc2F)S[C@@]1(CCCN)c1ccccc1 [filanesib]
Procedure, shortened: as §1

zotarolimus = compound: CO[C@H]1C[C@@H]2CC[C@@H](C)[C@@](O)(O2)C(=O)C(=O)N2CCCC[C@H]2C(=O)O[C@H]([C@H](C)C[C@@H]2CC[C@H](n3cnnn3)[C@H](OC)C2)CC(=O)[C@H](C)/C=C(\C)[C@@H](O)[C@@H](OC)C(=O)[C@H](C)C[C@H](C)/C=C/C=C/C=C/1C [zotarolimus]
Procedure, shortened: as §1

idasanutlin = compound: COc1cc(C(=O)O)ccc1NC(=O)[C@@H]1N[C@@H](CC(C)(C)C)[C@](C#N)(c2ccc(Cl)cc2F)[C@H]1c1cccc(Cl)c1F [idasanutlin]
Procedure, shortened: as §1

alisertib = compound: COc1cc(Nc2ncc3c(n2)-c2ccc(Cl)cc2C(c2c(F)cccc2OC)=NC3)ccc1C(=O)O [alisertib]
Procedure, shortened: as §1

[5] = compound: COc1cc2nc(-c3cc(F)ccc3O)nc(N[C@@H]3CNC[C@H]3C(C)(C)O)c2cc1OC
Procedure, shortened: as §1

gefitinib = compound: COc1cc2ncnc(Nc3ccc(F)c(Cl)c3)c2cc1OCCCN1CCOCC1 [gefitinib]
Procedure, shortened: as §1

[6] = compound: COc1cccc2cc(-c3nc([C@H]4CC[C@H](C(=O)O)CC4)n4ncnc(N)c34)[nH]c12
Procedure, shortened: as §1

lapatinib = compound: CS(=O)(=O)CCNCc1ccc(-c2ccc3ncnc(Nc4ccc(OCc5cccc(F)c5)c(Cl)c4)c3c2)o1 [lapatinib]
Procedure, shortened: as §1

pictilisib = compound: CS(=O)(=O)N1CCN(Cc2cc3nc(-c4cccc5[nH]ncc45)nc(N4CCOCC4)c3s2)CC1 [pictilisib]
Procedure, shortened: as §1

Measured: log2 fold change

UBC (UniProt P0CG48)
Sequence of UniProt P0CG48 (P0CG48 whole entry, looked up): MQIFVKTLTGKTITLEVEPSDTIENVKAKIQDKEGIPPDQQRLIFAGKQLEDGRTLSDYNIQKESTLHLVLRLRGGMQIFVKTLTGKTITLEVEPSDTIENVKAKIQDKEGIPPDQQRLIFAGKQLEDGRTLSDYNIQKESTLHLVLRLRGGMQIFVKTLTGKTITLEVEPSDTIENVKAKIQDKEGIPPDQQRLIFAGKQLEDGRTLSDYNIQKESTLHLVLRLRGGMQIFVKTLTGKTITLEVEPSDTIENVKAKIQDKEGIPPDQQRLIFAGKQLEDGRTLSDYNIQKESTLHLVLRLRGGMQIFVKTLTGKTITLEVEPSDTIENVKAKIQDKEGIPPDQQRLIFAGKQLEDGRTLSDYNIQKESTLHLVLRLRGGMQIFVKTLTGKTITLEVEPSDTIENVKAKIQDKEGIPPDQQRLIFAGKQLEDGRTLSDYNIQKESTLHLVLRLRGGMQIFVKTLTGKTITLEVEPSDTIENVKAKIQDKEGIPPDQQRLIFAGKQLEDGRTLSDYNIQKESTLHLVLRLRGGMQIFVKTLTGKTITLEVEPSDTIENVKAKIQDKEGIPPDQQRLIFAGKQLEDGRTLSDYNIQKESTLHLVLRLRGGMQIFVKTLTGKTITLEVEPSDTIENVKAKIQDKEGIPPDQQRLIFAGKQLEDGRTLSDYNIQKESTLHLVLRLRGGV
inactive: saracatinib -0.106 | sotrastaurin 0.042 | alvocidib -0.049 | Tubastatin A 0.252 | [1] 0.002 | defactinib 0.031 | rucaparib 0.053 | [2] 0.017 | encorafenib -0.124 | [3] 0.005 | [4] -0.064 | filanesib 0.09 | zotarolimus 0.048 | idasanutlin 0 | alisertib -0.002 | [5] 0.06 | gefitinib 0.038 | [6] 0.018 | lapatinib -0.101 | pictilisib 0.008

TNFAIP8 isoform 4 (UniProt O95379)
Sequence of UniProt O95379 (O95379 whole entry, looked up): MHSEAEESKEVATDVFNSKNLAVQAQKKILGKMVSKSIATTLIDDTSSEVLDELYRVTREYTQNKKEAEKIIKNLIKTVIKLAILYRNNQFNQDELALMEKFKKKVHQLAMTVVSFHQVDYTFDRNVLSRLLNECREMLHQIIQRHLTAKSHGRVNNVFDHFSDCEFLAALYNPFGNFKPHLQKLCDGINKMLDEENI
inactive: saracatinib 0.009 | sotrastaurin -0.125 | alvocidib -0.072 | Tubastatin A 0.083 | [1] -0.046 | defactinib -0.033 | rucaparib -0.04 | [2] -0.064 | encorafenib -0.016 | [3] -0.015 | [4] 0.027 | filanesib -0.015 | zotarolimus 0.085 | idasanutlin -0.055 | alisertib -0.01 | [5] 0.046 | gefitinib 0.028 | [6] 0.041 | lapatinib 0.065 | pictilisib -0.027

TOE1 (UniProt Q96GM8)
inactive: saracatinib 0.025 | sotrastaurin -0.016 | alvocidib 0.221 | Tubastatin A 0.031 | [1] 0.122 | defactinib 0.193 | rucaparib -0.066 | [2] 0.05 | encorafenib 0.017 | [3] 0.05 | [4] -0.06 | filanesib 0.246 | zotarolimus 0.023 | idasanutlin 0.032 | alisertib -0.075 | [5] 0.039 | gefitinib 0.014 | [6] -0.162 | lapatinib 0.076 | pictilisib -0.054

WASHC2C, A0A096LPC5
Sequence of WASHC2C, A0A096LPC5 (A0A096LPC5 whole entry, looked up): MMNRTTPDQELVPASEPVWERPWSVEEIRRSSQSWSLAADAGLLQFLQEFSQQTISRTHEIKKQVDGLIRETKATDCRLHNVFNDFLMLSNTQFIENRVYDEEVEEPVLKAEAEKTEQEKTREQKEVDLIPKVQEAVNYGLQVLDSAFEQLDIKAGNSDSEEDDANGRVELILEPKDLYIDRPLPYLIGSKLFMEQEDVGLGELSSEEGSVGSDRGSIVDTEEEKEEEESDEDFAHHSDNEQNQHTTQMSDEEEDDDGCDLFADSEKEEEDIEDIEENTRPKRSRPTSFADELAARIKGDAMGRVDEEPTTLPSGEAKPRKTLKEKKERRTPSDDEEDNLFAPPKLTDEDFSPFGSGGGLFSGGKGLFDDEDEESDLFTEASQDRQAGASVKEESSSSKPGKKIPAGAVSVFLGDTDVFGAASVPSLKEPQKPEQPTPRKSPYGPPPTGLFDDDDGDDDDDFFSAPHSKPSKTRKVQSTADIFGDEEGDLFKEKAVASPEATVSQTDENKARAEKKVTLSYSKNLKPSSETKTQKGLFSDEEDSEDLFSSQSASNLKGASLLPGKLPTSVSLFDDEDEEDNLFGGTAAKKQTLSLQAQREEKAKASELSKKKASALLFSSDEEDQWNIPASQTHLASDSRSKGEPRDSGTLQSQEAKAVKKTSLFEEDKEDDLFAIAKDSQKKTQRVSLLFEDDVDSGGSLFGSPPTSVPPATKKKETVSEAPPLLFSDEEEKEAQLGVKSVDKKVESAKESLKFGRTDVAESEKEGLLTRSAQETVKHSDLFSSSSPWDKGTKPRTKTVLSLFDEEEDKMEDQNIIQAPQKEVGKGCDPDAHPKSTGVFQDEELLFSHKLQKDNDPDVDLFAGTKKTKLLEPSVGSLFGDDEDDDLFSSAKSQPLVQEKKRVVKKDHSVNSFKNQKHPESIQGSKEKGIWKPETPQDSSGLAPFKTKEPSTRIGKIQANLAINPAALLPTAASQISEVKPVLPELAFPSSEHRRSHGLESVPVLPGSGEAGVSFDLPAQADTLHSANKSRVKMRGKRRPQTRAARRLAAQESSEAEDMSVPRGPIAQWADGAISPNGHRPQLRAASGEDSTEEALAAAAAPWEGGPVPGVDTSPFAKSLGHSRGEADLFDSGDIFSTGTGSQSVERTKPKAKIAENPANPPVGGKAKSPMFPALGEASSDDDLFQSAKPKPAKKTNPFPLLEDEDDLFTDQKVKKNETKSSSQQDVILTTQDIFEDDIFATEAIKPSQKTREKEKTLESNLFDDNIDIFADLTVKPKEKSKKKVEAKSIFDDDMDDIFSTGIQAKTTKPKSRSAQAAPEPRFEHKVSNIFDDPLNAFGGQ
inactive: saracatinib -0.116 | sotrastaurin -0.09 | alvocidib 0.071 | Tubastatin A -0.02 | [1] -0.019 | defactinib -0.121 | rucaparib 0.114 | [2] -0.02 | encorafenib 0.035 | [3] 0.052 | [4] -0.072 | filanesib 0.057 | zotarolimus -0.062 | idasanutlin 0.146 | alisertib -0.042 | [5] 0.305 | gefitinib 0.018 | [6] 0.098 | lapatinib -0.141 | pictilisib 0.048

UXT isoform 2 (UniProt Q9UBK9)
Sequence of UniProt Q9UBK9 (Q9UBK9 whole entry, looked up): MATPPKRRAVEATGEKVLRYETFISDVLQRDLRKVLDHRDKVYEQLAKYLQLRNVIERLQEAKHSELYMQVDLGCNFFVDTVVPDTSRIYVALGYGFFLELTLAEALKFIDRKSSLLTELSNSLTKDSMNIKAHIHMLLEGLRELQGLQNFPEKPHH
inactive: saracatinib 0.031 | sotrastaurin -0.056 | alvocidib -0.01 | Tubastatin A 0.077 | [1] -0.191 | defactinib 0 | rucaparib 0.049 | [2] -0.027 | encorafenib -0.018 | [3] -0.078 | filanesib 0.001 | zotarolimus -0.067 | idasanutlin 0.026 | alisertib -0.016 | [5] 0.033 | gefitinib 0.049 | [6] -0.025 | lapatinib 0.077 | pictilisib 0.25
active: [4] 0.473

TTC4 (UniProt O95801)
Sequence of UniProt O95801 (O95801 whole entry, looked up): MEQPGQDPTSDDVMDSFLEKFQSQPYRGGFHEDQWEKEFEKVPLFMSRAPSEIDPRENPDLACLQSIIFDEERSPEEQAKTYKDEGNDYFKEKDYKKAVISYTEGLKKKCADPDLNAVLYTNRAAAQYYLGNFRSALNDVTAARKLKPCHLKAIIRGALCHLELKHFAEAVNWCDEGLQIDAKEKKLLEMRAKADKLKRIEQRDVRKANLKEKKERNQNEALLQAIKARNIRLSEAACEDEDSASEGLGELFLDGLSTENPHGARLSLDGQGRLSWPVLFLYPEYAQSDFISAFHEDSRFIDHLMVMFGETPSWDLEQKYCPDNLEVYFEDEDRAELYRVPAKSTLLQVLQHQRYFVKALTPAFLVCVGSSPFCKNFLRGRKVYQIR
inactive: saracatinib -0.09 | sotrastaurin -0.11 | alvocidib -0.146 | Tubastatin A 0.055 | [1] 0.078 | defactinib -0.169 | rucaparib 0.04 | [2] 0.051 | encorafenib 0.049 | [3] -0.055 | [4] 0.087 | filanesib 0.004 | zotarolimus 0.016 | idasanutlin -0.003 | alisertib 0.029 | [5] 0.054 | gefitinib 0.032 | [6] -0.072 | lapatinib -0.003 | pictilisib -0.016

TTI1 (UniProt O43156)
Sequence of UniProt O43156 (O43156 whole entry, looked up): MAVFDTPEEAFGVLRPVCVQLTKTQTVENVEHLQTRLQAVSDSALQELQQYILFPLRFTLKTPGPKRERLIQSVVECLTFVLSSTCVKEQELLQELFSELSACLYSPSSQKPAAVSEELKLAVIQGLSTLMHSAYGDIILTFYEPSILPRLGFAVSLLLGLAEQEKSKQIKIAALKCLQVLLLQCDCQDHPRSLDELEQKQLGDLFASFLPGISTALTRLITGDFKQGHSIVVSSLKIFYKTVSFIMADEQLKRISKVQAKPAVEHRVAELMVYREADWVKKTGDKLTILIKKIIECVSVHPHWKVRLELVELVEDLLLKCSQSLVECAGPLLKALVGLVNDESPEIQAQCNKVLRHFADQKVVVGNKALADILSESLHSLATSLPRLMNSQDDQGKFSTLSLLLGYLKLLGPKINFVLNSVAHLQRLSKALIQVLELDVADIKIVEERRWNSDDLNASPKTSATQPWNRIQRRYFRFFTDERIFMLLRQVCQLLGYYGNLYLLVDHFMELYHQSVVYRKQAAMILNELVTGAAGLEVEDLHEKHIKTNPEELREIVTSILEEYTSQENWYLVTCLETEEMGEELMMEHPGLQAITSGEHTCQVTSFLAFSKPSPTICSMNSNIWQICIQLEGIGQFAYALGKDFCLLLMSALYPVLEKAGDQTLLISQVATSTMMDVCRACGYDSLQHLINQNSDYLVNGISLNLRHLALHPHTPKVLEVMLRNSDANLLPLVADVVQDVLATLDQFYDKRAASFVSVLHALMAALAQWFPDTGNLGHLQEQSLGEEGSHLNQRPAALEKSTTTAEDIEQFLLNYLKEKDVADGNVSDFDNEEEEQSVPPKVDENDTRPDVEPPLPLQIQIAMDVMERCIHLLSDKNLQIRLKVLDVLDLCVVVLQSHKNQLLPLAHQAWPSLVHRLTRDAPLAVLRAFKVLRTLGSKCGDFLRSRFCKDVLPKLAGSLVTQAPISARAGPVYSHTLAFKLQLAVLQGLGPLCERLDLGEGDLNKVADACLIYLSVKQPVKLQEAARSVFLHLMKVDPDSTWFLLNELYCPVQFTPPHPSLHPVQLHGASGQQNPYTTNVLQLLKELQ
inactive: saracatinib -0.065 | sotrastaurin -0.128 | alvocidib 0.017 | Tubastatin A -0.007 | [1] -0.058 | defactinib -0.046 | rucaparib 0.237 | [2] 0.053 | encorafenib 0.068 | [3] 0.004 | [4] -0.031 | filanesib 0.081 | zotarolimus 0.091 | idasanutlin -0.097 | alisertib -0.112 | [5] 0.02 | gefitinib -0.057 | [6] -0.019 | lapatinib -0.008 | pictilisib 0.049

TXN2 (UniProt Q99757)
inactive: saracatinib 0.004 | sotrastaurin 0.04 | alvocidib -0.058 | Tubastatin A 0.004 | [1] 0.17 | defactinib 0.031 | rucaparib -0.003 | [2] -0.034 | encorafenib 0.001 | [3] 0.068 | [4] 0.039 | filanesib 0.015 | zotarolimus 0.211 | idasanutlin 0.108 | alisertib -0.19 | [5] -0.015 | gefitinib 0.042 | [6] -0.023 | lapatinib -0.078 | pictilisib -0.186

UCHL5 (UniProt Q9Y5K5)
inactive: saracatinib -0.044 | sotrastaurin -0.057 | alvocidib -0.097 | Tubastatin A 0.148 | [1] 0.013 | defactinib -0.107 | rucaparib 0.074 | [2] -0.001 | encorafenib 0.091 | [3] -0.028 | [4] 0.023 | filanesib -0.035 | zotarolimus 0.026 | idasanutlin -0.044 | alisertib -0.048 | [5] 0.04 | gefitinib 0.008 | [6] -0.031 | lapatinib -0.023 | pictilisib 0.012

TRMT10C (UniProt Q7L0Y3)
Sequence of UniProt Q7L0Y3 (Q7L0Y3 whole entry, looked up): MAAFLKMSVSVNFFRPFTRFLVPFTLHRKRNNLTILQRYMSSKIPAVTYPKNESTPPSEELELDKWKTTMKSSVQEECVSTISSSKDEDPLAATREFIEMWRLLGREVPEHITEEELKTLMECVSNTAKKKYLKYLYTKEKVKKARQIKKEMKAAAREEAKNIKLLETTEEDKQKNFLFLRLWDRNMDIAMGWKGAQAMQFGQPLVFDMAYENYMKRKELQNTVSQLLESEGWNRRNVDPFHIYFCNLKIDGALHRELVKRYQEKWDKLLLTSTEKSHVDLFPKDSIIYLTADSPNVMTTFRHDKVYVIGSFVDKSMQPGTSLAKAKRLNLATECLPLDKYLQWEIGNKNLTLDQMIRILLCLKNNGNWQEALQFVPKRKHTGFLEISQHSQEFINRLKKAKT
inactive: saracatinib -0.129 | sotrastaurin -0.013 | alvocidib -0.126 | Tubastatin A -0.064 | [1] -0.024 | defactinib -0.055 | rucaparib -0.011 | [2] 0.042 | encorafenib 0.041 | [3] -0.056 | [4] -0.045 | filanesib -0.031 | zotarolimus 0.016 | idasanutlin -0.107 | alisertib -0.033 | [5] 0.018 | gefitinib 0.039 | [6] 0.005 | lapatinib -0.033 | pictilisib 0.007

VTI1B (UniProt Q9UEU0)
Sequence of UniProt Q9UEU0 (Q9UEU0 whole entry, looked up): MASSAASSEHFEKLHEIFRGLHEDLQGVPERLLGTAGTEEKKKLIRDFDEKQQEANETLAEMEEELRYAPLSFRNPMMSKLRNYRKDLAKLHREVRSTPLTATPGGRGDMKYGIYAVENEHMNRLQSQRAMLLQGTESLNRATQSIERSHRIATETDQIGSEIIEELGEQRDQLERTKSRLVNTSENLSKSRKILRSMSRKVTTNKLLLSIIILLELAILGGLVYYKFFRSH
inactive: saracatinib 0.041 | sotrastaurin 0.07 | alvocidib 0.055 | Tubastatin A -0.046 | [1] -0.008 | defactinib 0.005 | rucaparib 0.004 | [2] -0.091 | encorafenib 0 | [3] 0.046 | [4] -0.089 | filanesib -0.027 | zotarolimus -0.063 | idasanutlin -0.026 | alisertib 0.046 | [5] 0 | gefitinib -0.023 | [6] 0.137 | lapatinib 0.002 | pictilisib 0.061

WDHD1 (UniProt O75717)
inactive: saracatinib -0.027 | sotrastaurin -0.067 | alvocidib -0.135 | Tubastatin A 0.079 | [1] 0.075 | defactinib -0.201 | rucaparib -0.06 | [2] 0 | encorafenib 0.119 | [3] -0.022 | [4] 0.013 | filanesib -0.003 | zotarolimus 0.031 | idasanutlin 0.005 | alisertib 0.036 | [5] 0.011 | gefitinib 0.013 | [6] -0.012 | lapatinib 0.006 | pictilisib -0.015

UBE2E3 (UniProt Q969T4)
Sequence of UniProt Q969T4 (Q969T4 whole entry, looked up): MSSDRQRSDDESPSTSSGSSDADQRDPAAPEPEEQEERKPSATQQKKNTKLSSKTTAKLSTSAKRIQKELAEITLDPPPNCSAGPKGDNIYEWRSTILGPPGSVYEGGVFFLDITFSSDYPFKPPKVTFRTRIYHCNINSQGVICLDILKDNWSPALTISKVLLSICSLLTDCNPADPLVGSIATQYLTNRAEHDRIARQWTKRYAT
inactive: saracatinib -0.03 | sotrastaurin -0.044 | alvocidib -0.085 | Tubastatin A -0.074 | [1] 0.067 | defactinib -0.162 | rucaparib -0.014 | [2] -0.022 | encorafenib 0.017 | [3] -0.067 | [4] -0.077 | filanesib -0.046 | zotarolimus -0.013 | idasanutlin -0.075 | alisertib -0.045 | [5] 0.108 | gefitinib -0.076 | [6] 0.022 | lapatinib -0.021 | pictilisib 0.089

TP53BP1 isoform 2 (UniProt Q12888)
inactive: saracatinib 0.01 | sotrastaurin -0.112 | alvocidib -0.081 | Tubastatin A 0.116 | [1] 0.061 | defactinib -0.073 | rucaparib 0.025 | [2] -0.022 | encorafenib 0.059 | [3] 0.036 | [4] 0.006 | filanesib 0.059 | zotarolimus 0.054 | idasanutlin 0.04 | alisertib 0.046 | [5] -0.089 | gefitinib -0.014 | [6] -0.041 | lapatinib 0.028 | pictilisib 0

TXNL4B (UniProt Q9NX01)
Sequence of UniProt Q9NX01 (Q9NX01 whole entry, looked up): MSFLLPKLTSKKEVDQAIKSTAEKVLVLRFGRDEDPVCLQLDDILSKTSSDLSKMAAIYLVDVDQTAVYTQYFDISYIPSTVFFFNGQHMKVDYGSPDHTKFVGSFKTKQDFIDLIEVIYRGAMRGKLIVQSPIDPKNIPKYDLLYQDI
inactive: saracatinib -0.053 | sotrastaurin 0.189 | alvocidib -0.073 | Tubastatin A 0.03 | [1] 0.02 | defactinib -0.093 | rucaparib 0.022 | [2] -0.062 | encorafenib -0.021 | [3] -0.199 | [4] 0.011 | filanesib -0.034 | zotarolimus -0.008 | idasanutlin -0.147 | alisertib 0.097 | [5] 0.106 | gefitinib 0.042 | [6] -0.064 | lapatinib -0.003 | pictilisib -0.003

XPNPEP1 isoform 3 (UniProt Q9NQW7)
active: [3] 0.352
inactive: saracatinib 0.002 | sotrastaurin -0.005 | alvocidib -0.076 | Tubastatin A -0.125 | [1] -0.027 | defactinib -0.07 | rucaparib -0.033 | [2] -0.012 | encorafenib -0.008 | [4] 0.006 | filanesib -0.121 | zotarolimus 0.026 | idasanutlin -0.023 | alisertib 0.028 | [5] -0.009 | gefitinib 0.004 | [6] 0.038 | lapatinib 0.01 | pictilisib 0.068

— the supplement of paper PMC10849652
